# Experimental data from the supplement of paper PMC8728848.
# The full list was thinned out, with the strongest signals kept by preference.
# B1: LKPARMA (Neurospora crassa) (protein)
# chain: MSFHVTAEDARRIEVRDNRTILFARLRREDGEWNDASYELDQIIGNNDGHFQWGGGQNFTETAEDIRFHPKEGAAEQPILRARLRDCNGEFHDRDVNLTEIVENVNGEFQAKF
# B2: CML1 (Coprinopsis cinerea) (protein)
# chain: MAIFHTGSELFIITRGPGKLTLLTWGGLNNLRSVIGAIPTENTGVTKWAVSFSHNYTRFSFIWEGQGEACYQIGNGLTRSPVGRSWSSSSTIHWGSSTVITEDVTSVVPGAVNRDKVTTAYALPDNL
# Columns and labels:
# Experiment in all cases: glycan array binding signal (z-score within array); higher = stronger binding
# Conditions in all cases: glycan notation: IUPAC condensed, linker removed
# Fuc(a1-2)Gal(b1-3)GlcNAc = target: Fuc(a1-2)Gal(b1-3)GlcNAc
# Method in brief: (§1)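 Negative Z-scores can be read as non-binding. The Z-score is calculated within each array and then averaged across arrays of one protein sequence at different concentrations or buffers and across linkers. Arrays, 3228 in all, were curated from the Consortium for Functional Glycomics database and kept only where the protein sequence was available.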
# [1] = target: Fuc(a1-3)[Gal(b1-4)]GlcNAc(b1-4)Gal(b1-4)[Fuc(a1-3)]GlcNAc
# Method in brief: as §1
# [2] = target: Gal(b1-3)GlcNAc(b1-3)Gal(b1-4)Glc
# Method in brief: as §1
# [3] = target: Gal(b1-3)GlcNAc(b1-3)Gal(b1-4)GlcNAc
# Method in brief: as §1
# [4] = target: Gal(b1-3)[Fuc(a1-4)]GlcNAc
# Method in brief: as §1
# [5] = target: Gal(b1-3)[Neu5Ac(a2-6)]GalNAc
# Method in brief: as §1
# [6] = target: Gal(b1-3)[Neu5Ac(a2-6)]GlcNAc(b1-6)Gal(b1-4)Glc
# Method in brief: as §1
# [7] = target: Gal(b1-3)[Neu5Ac(b2-6)]GalNAc
# Method in brief: as §1
# [8] = target: Gal(b1-4)GalNAc(a1-3)[Fuc(a1-2)]Gal(b1-4)GlcNAc
# Method in brief: as §1
# [9] = target: Gal(b1-4)GlcNAc(b1-6)Gal(b1-4)GlcNAc(b1-6)GalNAc
# Method in brief: as §1
# Gal6S(b1-4)Glc = target: Gal6S(b1-4)Glc
# Method in brief: as §1
# Glc(a1-6)Glc(a1-6)Glc = target: Glc(a1-6)Glc(a1-6)Glc
# Method in brief: as §1
# Glc(b1-6)Glc = target: Glc(b1-6)Glc
# Method in brief: as §1
# [10] = target: GlcNAc(b1-2)Man(a1-3)[GlcNAc(b1-2)Man(a1-6)]Man(b1-4)GlcNAc(b1-4)GlcNAc
# Method in brief: as §1
# [11] = target: Neu5Ac(a2-3)Gal(b1-4)GlcNAc(b1-3)Gal(b1-4)GlcNAc
# Method in brief: as §1
# [12] = target: Neu5Ac(a2-3)Gal(b1-4)[Fuc(a1-3)]GlcNAc(b1-3)Gal(b1-4)[Fuc(a1-3)]GlcNAc(b1-3)Gal(b1-4)[Fuc(a1-3)]GlcNAc
# Method in brief: as §1
# [13] = target: Neu5Ac(a2-6)GalNAc(b1-4)GlcNAc
# Method in brief: as §1
# [14] = target: Neu5Ac(a2-8)Neu5Ac(a2-8)Neu5Ac(a2-8)Neu5Ac(a2-3)[GalNAc(b1-4)]Gal(b1-4)Glc
# Method in brief: as §1
# [15] = target: GlcNAc(b1-3)Gal(b1-4)GlcNAc
# Method in brief: as §1
# [16] = target: GlcNAc(b1-3)[GlcNAc(b1-6)]GalNAc
# Method in brief: as §1
# Kdn(a2-3)Gal(b1-3)GlcNAc = target: Kdn(a2-3)Gal(b1-3)GlcNAc
# Method in brief: as §1
# Man(a1-2)Man(a1-3)Man = target: Man(a1-2)Man(a1-3)Man
# Method in brief: as §1
# [17] = target: Neu5Ac(a2-3)Gal(b1-3)GalNAc(b1-3)Gal(a1-4)Gal(b1-4)Glc
# Method in brief: as §1
# [18] = target: Neu5Ac(a2-3)Gal(b1-3)GlcNAc(b1-2)Man(a1-3)[Neu5Ac(a2-3)Gal(b1-3)GlcNAc(b1-2)Man(a1-6)]Man(b1-4)GlcNAc(b1-4)GlcNAc
# Method in brief: as §1
# [19] = target: Neu5Ac(a2-3)Gal(b1-3)[Fuc(a1-4)]GlcNAc
# Method in brief: as §1
# [20] = target: Neu5Ac(a2-3)Gal(b1-4)GlcNAc(b1-2)[Neu5Ac(a2-3)Gal(b1-4)GlcNAc(b1-4)]Man(a1-3)[GlcNAc(b1-4)][Neu5Ac(a2-3)Gal(b1-4)GlcNAc(b1-4)Man(a1-6)]Man(b1-4)GlcNAc(b1-4)GlcNAc
# Method in brief: as §1
# [21] = target: Neu5Ac(a2-3)Gal(b1-4)GlcNAc(b1-3)Gal
# Method in brief: as §1
# [22] = target: Neu5Ac(a2-3)Gal(b1-4)GlcNAc(b1-3)Gal(b1-4)GlcNAc(b1-2)Man(a1-3)[Neu5Ac(a2-3)Gal(b1-4)GlcNAc(b1-3)Gal(b1-4)GlcNAc(b1-2)Man(a1-6)]Man(b1-4)GlcNAc(b1-4)GlcNAc
# Method in brief: as §1
# [23] = target: Neu5Ac(a2-3)Gal(b1-4)GlcNAc(b1-3)Gal(b1-4)GlcNAc(b1-3)GalNAc
# Method in brief: as §1
# [24] = target: Neu5Ac(a2-3)Gal(b1-4)GlcNAc(b1-3)Gal(b1-4)[Fuc(a1-3)]GlcNAc
# Method in brief: as §1
# [25] = target: Neu5Ac(a2-3)Gal(b1-4)[Fuc(a1-3)]GlcNAc(b1-3)Gal
# Method in brief: as §1
# [26] = target: Neu5Ac(a2-3)Gal(b1-4)[Fuc(a1-3)]GlcNAc(b1-3)Gal(b1-4)GlcNAc
# Method in brief: as §1
# [27] = target: Neu5Ac(a2-3)Gal(b1-4)[Fuc(a1-3)]GlcNAc6S
# Method in brief: as §1
# [28] = target: Neu5Ac(a2-3)Gal6S(b1-4)GlcNAc
# Method in brief: as §1
# [29] = target: Neu5Ac(a2-3)Gal6S(b1-4)[Fuc(a1-3)]GlcNAc
# Method in brief: as §1
# [30] = target: Neu5Ac(a2-3)[GalNAc(b1-4)]Gal(b1-4)GlcNAc
# Method in brief: as §1
# [31] = target: Neu5Ac(a2-6)Gal(b1-4)GlcNAc
# Method in brief: as §1
# [32] = target: Neu5Ac(a2-6)Gal(b1-4)GlcNAc(b1-2)[Neu5Ac(a2-6)Gal(b1-4)GlcNAc(b1-4)]Man(a1-3)[GlcNAc(b1-4)][Neu5Ac(a2-6)Gal(b1-4)GlcNAc(b1-2)[Neu5Ac(a2-6)Gal(b1-4)GlcNAc(b1-6)]Man(a1-6)]Man(b1-4)GlcNAc(b1-4)GlcNAc
# Method in brief: as §1
# [33] = target: Neu5Ac(a2-6)Gal(b1-4)GlcNAc(b1-3)Gal(b1-3)GlcNAc
# Method in brief: as §1
# [34] = target: Neu5Ac(a2-6)Gal(b1-4)GlcNAc(b1-6)[Gal(b1-3)GlcNAc(b1-3)]Gal(b1-4)Glc
# Method in brief: as §1
# [35] = target: Neu5Ac(a2-6)Gal(b1-4)GlcNAc6S
# Method in brief: as §1
# Neu5Ac(a2-6)GalNAc = target: Neu5Ac(a2-6)GalNAc
# Method in brief: as §1
# [36] = target: Neu5Ac9Ac(a2-3)Gal(b1-4)GlcNAc
# Method in brief: as §1
# [37] = target: Neu5Gc(b2-6)Gal(b1-4)GlcNAc
# Method in brief: as §1
binder,measurement,setting,value
B1,glycan array binding signal (z-score),Fuc(a1-2)Gal(b1-3)GlcNAc,-0.25
same,glycan array binding signal (z-score),[1],-0.077
same,glycan array binding signal (z-score),[2],4.93
same,glycan array binding signal (z-score),[3],-0.249
same,glycan array binding signal (z-score),[4],-0.251
same,glycan array binding signal (z-score),[5],-0.234
same,glycan array binding signal (z-score),[6],5.09
same,glycan array binding signal (z-score),[7],-0.251
same,glycan array binding signal (z-score),[8],-0.149
same,glycan array binding signal (z-score),[9],-0.252
same,glycan array binding signal (z-score),Gal6S(b1-4)Glc,-0.252
same,glycan array binding signal (z-score),Glc(a1-6)Glc(a1-6)Glc,7.12
same,glycan array binding signal (z-score),Glc(b1-6)Glc,6.76
same,glycan array binding signal (z-score),[10],-0.251
same,glycan array binding signal (z-score),[11],-0.235
same,glycan array binding signal (z-score),[12],-0.212
same,glycan array binding signal (z-score),[13],-0.252
same,glycan array binding signal (z-score),[14],-0.248
B2,glycan array binding signal (z-score),[15],-0.329
same,glycan array binding signal (z-score),[16],-0.329
same,glycan array binding signal (z-score),Kdn(a2-3)Gal(b1-3)GlcNAc,-0.319
same,glycan array binding signal (z-score),Man(a1-2)Man(a1-3)Man,-0.348
same,glycan array binding signal (z-score),[17],-0.333
same,glycan array binding signal (z-score),[18],-0.355
same,glycan array binding signal (z-score),[19],4.64
same,glycan array binding signal (z-score),[20],-0.332
same,glycan array binding signal (z-score),[21],-0.3
same,glycan array binding signal (z-score),[22],-0.331
same,glycan array binding signal (z-score),[23],-0.342
same,glycan array binding signal (z-score),[24],-0.341
same,glycan array binding signal (z-score),[25],4.46
same,glycan array binding signal (z-score),[26],2.41
same,glycan array binding signal (z-score),[27],4.04
same,glycan array binding signal (z-score),[28],6.01
same,glycan array binding signal (z-score),[29],3.49
same,glycan array binding signal (z-score),[30],-0.353
same,glycan array binding signal (z-score),[31],-0.352
same,glycan array binding signal (z-score),[32],-0.321
same,glycan array binding signal (z-score),[33],-0.35
same,glycan array binding signal (z-score),[34],-0.355
same,glycan array binding signal (z-score),[35],-0.334
same,glycan array binding signal (z-score),Neu5Ac(a2-6)GalNAc,-0.331
same,glycan array binding signal (z-score),[36],-0.348
same,glycan array binding signal (z-score),[37],-0.339
